This is an account of results in ChEMBL document CHEMBL1961873, “Compounds: GSK PKIS; Assays: Nanosyn kinase panel” (2012).

In experiment [1] the target is Death-associated protein kinase 1 (Homo sapiens) (UniProt P53355). Particulars: at 1 µM.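 Also: each value is a mean inhibition figure.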
Experiment [2] has as its target T1, Serine/threonine-protein kinase DCLK2 (Homo sapiens) (UniProt Q8N568).
T1 sequence (whole entry): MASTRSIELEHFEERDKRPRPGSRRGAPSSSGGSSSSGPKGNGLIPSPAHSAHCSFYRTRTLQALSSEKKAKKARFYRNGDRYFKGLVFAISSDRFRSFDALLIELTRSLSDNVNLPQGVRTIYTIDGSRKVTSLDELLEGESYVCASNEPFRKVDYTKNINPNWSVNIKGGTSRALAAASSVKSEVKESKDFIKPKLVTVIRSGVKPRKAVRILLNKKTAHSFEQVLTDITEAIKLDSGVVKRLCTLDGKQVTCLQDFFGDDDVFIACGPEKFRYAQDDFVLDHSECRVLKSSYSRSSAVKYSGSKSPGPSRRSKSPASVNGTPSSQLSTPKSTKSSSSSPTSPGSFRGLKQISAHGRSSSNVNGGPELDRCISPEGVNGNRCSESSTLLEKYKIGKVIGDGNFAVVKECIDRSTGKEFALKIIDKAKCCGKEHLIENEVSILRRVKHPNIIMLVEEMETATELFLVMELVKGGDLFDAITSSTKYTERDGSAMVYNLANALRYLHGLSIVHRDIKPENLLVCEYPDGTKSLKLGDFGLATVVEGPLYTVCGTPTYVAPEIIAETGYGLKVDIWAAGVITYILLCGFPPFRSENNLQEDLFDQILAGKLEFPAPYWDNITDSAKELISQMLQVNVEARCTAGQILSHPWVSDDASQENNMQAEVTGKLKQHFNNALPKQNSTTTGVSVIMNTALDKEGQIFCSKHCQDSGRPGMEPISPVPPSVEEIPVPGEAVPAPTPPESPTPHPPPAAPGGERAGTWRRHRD
Particulars: at 0.1 µM.

For experiment [3], the target named is T1, Serine/threonine-protein kinase DCLK2 (Homo sapiens). Particulars: at 1 µM.
Experiment [4] deals with MAP kinase-activated protein kinase 2 (Homo sapiens) (UniProt P49137). To be noted: at 0.1 µM.
Sequence of MAP kinase-activated protein kinase 2 (Homo sapiens) (P49137 whole entry, looked up): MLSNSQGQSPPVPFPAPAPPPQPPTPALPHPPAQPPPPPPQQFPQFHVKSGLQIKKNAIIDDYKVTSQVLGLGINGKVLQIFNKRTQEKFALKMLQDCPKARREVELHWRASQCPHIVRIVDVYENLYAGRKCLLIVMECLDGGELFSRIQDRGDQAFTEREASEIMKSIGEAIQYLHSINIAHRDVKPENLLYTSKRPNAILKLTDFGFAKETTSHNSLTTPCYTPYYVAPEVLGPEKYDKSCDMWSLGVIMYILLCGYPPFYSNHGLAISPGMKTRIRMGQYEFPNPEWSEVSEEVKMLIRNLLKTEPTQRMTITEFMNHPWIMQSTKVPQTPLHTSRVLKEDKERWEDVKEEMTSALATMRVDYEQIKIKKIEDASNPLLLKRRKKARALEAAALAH
For experiment [5] the target is unchanged. To be noted: at 1 µM.
For experiment [6], the target named is MAP kinase-activated protein kinase 3 (Homo sapiens) (UniProt Q16644). Particulars: at 0.1 µM.
Sequence of MAP kinase-activated protein kinase 3 (Homo sapiens) (Q16644 whole entry, looked up): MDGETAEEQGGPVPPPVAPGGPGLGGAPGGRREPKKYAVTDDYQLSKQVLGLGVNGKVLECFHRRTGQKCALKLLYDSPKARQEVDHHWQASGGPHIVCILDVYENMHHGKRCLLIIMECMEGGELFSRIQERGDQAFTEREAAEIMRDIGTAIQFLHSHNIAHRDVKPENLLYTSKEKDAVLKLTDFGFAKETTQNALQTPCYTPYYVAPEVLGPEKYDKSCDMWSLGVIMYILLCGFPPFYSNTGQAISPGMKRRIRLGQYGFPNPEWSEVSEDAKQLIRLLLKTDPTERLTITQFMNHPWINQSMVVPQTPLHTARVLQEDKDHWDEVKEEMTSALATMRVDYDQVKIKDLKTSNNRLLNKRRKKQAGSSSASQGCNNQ
Experiment [7] shares this target. To be noted: at 1 µM.
The target of experiment [8] is Serine/threonine-protein kinase MARK1 (Homo sapiens) (UniProt Q9P0L2). To be noted: at 0.1 µM.
Sequence of Serine/threonine-protein kinase MARK1 (Homo sapiens) (Q9P0L2 whole entry, looked up): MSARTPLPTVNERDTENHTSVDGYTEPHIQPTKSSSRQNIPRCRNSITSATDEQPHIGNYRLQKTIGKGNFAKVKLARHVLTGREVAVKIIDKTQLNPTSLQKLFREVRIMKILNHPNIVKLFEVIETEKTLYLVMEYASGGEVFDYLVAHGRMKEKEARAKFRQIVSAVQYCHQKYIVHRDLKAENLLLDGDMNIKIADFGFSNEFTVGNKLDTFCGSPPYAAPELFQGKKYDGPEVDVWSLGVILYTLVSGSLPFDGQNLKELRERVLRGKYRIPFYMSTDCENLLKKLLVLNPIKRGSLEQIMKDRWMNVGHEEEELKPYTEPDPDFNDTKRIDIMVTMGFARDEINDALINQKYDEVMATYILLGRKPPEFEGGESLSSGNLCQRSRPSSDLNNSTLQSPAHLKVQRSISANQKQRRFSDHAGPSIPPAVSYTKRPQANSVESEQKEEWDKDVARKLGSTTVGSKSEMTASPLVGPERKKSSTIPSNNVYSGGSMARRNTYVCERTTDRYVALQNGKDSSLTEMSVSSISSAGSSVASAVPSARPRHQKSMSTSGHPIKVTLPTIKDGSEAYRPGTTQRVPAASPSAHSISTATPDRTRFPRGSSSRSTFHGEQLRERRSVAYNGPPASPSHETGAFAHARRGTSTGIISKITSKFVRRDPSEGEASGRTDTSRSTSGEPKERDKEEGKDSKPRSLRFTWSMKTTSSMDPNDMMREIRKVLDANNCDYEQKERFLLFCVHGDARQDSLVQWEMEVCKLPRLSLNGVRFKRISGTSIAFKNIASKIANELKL
Experiment [9] shares this target. To be noted: at 1 µM.
Experiment [10] has as its target MAP/microtubule affinity-regulating kinase 3 (Homo sapiens) (UniProt P27448). Particulars: at 0.1 µM.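 Also: mean percent inhibition of MARK3 kinase activity, measured within the GSK PKIS screening panel.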

Sequence of MAP/microtubule affinity-regulating kinase 3 (Homo sapiens) (P27448 whole entry, looked up): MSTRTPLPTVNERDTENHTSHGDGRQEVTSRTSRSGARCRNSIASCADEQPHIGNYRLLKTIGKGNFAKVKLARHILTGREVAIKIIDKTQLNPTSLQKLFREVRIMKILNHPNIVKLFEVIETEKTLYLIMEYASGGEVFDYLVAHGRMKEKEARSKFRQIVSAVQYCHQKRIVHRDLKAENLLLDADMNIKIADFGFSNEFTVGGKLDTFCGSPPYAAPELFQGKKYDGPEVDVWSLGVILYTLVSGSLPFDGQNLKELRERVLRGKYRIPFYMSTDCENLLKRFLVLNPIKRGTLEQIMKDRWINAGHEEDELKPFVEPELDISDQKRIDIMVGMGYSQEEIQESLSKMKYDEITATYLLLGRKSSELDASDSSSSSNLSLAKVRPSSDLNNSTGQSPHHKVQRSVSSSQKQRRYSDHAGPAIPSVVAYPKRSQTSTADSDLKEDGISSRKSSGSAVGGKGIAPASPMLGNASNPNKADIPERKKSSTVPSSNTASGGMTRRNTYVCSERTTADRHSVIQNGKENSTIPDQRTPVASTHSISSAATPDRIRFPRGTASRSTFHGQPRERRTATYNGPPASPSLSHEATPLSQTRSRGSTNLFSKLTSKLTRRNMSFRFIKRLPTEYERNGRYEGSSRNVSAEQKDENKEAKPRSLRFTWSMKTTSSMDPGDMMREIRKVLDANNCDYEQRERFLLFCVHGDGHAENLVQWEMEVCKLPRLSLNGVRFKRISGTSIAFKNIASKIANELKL
Sequence of Death-associated protein kinase 1 (Homo sapiens) (P53355 whole entry, looked up): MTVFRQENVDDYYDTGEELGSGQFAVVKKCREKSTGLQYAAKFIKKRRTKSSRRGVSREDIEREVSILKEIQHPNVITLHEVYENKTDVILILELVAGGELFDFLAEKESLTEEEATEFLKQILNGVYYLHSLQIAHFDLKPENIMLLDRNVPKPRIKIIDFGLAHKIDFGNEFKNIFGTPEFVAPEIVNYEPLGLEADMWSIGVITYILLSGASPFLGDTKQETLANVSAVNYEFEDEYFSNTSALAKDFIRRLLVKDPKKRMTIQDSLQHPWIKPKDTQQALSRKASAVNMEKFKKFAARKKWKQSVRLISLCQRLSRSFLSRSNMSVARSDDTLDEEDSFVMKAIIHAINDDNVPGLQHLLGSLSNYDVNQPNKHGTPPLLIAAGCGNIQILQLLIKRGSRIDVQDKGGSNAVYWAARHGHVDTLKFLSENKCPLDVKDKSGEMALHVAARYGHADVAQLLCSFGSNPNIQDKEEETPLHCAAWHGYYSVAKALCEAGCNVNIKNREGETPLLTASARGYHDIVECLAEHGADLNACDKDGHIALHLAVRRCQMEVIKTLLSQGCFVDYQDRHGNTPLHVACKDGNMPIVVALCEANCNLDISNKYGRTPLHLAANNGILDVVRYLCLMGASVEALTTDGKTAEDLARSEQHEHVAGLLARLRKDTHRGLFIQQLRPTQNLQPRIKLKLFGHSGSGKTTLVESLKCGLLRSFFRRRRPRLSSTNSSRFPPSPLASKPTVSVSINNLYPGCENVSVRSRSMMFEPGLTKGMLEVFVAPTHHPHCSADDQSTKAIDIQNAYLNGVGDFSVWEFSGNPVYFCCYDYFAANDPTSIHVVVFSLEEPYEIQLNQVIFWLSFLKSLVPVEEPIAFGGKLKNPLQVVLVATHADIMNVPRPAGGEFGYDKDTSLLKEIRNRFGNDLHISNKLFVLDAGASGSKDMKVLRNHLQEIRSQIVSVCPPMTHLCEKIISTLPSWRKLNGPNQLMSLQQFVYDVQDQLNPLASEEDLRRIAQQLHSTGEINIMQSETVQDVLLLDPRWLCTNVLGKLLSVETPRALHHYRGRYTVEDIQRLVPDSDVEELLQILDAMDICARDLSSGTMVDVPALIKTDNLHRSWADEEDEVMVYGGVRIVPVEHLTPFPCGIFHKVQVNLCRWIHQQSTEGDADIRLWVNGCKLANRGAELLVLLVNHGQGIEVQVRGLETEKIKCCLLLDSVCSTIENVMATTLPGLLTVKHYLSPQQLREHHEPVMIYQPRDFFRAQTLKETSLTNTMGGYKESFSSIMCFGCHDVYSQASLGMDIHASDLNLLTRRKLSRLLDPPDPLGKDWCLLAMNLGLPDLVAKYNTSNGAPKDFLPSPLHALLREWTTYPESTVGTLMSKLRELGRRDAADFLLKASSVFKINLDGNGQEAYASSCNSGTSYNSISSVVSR

In general, inhibition refers to the drop in the measured response relative to a control, in per cent. Regarding `O=C(Nc1n[nH]c2nc(-c3ccc(O)cc3)c(Br)cc12)C1CC1`, the inhibition in experiment [1] worked out at 3.27%; in [2], 0.9%; in experiment [3] it was 3.55%; in experiment [4], 2.43%; in [5] it was 2.69%; in [6] it was 4.49%. The inhibition in experiment [7] amounted to 5.6%; in [8], 3.94%; in [9], 9.58%; in experiment [10], 3.96%.
Take `COC(=O)Nc1nc2ccc(Sc3ccc(NC(=O)Nc4cc(C(F)(F)F)ccc4F)cc3)cc2[nH]1`: the inhibition in experiment [1] is 4.23%; in [2] it was -1.02%; in [3] it was 0.05%; in experiment [4], 0.97%; in experiment [5], 0.6%; in experiment [6], 4.28%. The inhibition in experiment [7] was 12.6%; in [8], 1.73%; in experiment [9], 2.38%; in [10] it was 1.35%.
For `COc1ccc(C2=C(N3CCc4ccccc43)C(=O)NC2=O)cc1`, the inhibition worked out at 4.07% in experiment [1]; 2.43% in experiment [2]; 0.92% in experiment [3]; 2.76% in [4]; 1.74% in experiment [5]; 4.85% in experiment [6]. For the same compound, the inhibition is 5.21% in experiment [7], 3.48% in experiment [8], 5.45% in [9] and 3.65% in [10].
Turning to `CN(c1ccc(NC(=O)Nc2c(Cl)cccc2Cl)cc1)c1ccnc(Nc2cccc(CS(C)(=O)=O)c2)n1`, the inhibition in experiment [1] is 4.43%; in [2], 3.64%; in [3] it was 4.12%; in experiment [4] it was 0.46%; in [5], 1.08%; in experiment [6], 0.42%. Further, the inhibition in experiment [7] stood at 0.31%; in experiment [8], 3.52%; in experiment [9] it was 10.8%; in experiment [10], 2.64%.
Turning to `CCc1cccc(CC)c1/C=C/c1cncc(C(=O)NC)c1`, the inhibition in experiment [1] was determined as 4.2%; in experiment [2], 1.1%; in experiment [3], 1.19%; in experiment [4] it was 0.82%; in [5], 0.99%; in experiment [6], 4.47%. In addition, the inhibition in [7] is 3.44%; in [8], 2.28%; in experiment [9], 1.27%; in experiment [10], 3.86%.
Consider `Fc1ccc(-c2ncn(CCCN3CCOCC3)c2-c2ccncc2)cc1`, for which the inhibition in experiment [1] is 2.3%; in experiment [2] it was -1.56%; in experiment [3] it was 5.36%; in experiment [4], -0.27%; in [5], -0.32%; in experiment [6] it was 3.13%. In addition, the inhibition amounted to 14.5% in experiment [7], 0.51% in experiment [8], 0.81% in experiment [9] and 2.21% in experiment [10].
Regarding `O=C(Nc1ccc(Oc2ccc3[nH]c(NC(=O)c4ccccc4)nc3c2)cc1)Nc1cc(C(F)(F)F)ccc1F`, the inhibition in experiment [1] is 5.19%; in experiment [2], -1.34%; in [3], -0.03%; in [4], 1.97%; in experiment [5] it was 1.81%; in experiment [6] it was 4.88%. Also, the inhibition in experiment [7] was 16.7%; in experiment [8] it was 2.51%; in experiment [9], 5.14%; in experiment [10], 3.79%.
Consider `O=C(NCC1CC1)c1ccc(-c2cccc(C(=O)NC3CC3)c2)cc1`, for which the inhibition in experiment [1] is 3.86%; in experiment [2], 1.31%; in [3] it was -0.41%; in experiment [4] it was 0.95%; in experiment [5], 1.17%; in experiment [6] it was 2%. For the same compound, the inhibition was 3.94% in experiment [7], 2.23% in experiment [8], 1.62% in experiment [9] and 4.12% in experiment [10].
Turning to `CCc1ccc(Oc2nccc(-c3c(-c4ccc(F)cc4)ncn3C3CCNCC3)n2)cc1`, the inhibition in [1] is 4.64%; in [2], -0.57%; in [3], 1.55%; in [4], 1.96%; in [5] it was 3.67%; in [6] it was 36.5%. Also, the inhibition in experiment [7] worked out at 37.5%; in [8], 3.13%; in experiment [9], 7.96%; in experiment [10], 3.13%.
As for `c1ccc(-c2n[nH]cc2-c2ccnc(-c3ccc(OCCN4CCOCC4)cc3)c2)nc1`, the inhibition in [1] was 1.17%; in experiment [2], 4.23%; in experiment [3], 4.29%; in experiment [4] it was 0.95%; in [5] it was 0.98%; in [6] it was 0.91%. Also, the inhibition is 8% in experiment [7], 4.58% in experiment [8], 4.86% in [9] and 7.18% in [10].
With `COc1cc2ncn(-c3cc(OCc4ccccc4C(F)(F)F)c(C(C)=O)s3)c2cc1OC`, the inhibition in experiment [1] was 1.98%; in [2] it was -1.1%; in [3], 1.3%; in experiment [4], 1.03%; in experiment [5], 0.77%; in experiment [6] it was 3.07%. Besides, the inhibition in [7] turned out to be 2.6%; in experiment [8], 4.34%; in [9], 2.61%; in experiment [10], 0.67%.
Consider `Fc1ccc(-c2ncn(C3CCNCC3)c2-c2ccnc(Oc3ccc(Oc4ccccc4)cc3)n2)cc1`, for which the inhibition in experiment [1] is 13.2%; in [2] it was -0.37%; in experiment [3], 2.31%; in experiment [4], 5.15%; in [5] it was 7.84%; in experiment [6] it was 37.5%. Also, the inhibition in experiment [7] was 46.2%; in experiment [8], 2.1%; in experiment [9], 4.13%; in [10] it was 2.76%.
For the compound `COc1cc2ncn(-c3cc(OCc4cccs4)c(C(N)=O)s3)c2cc1OC`, the inhibition was -2.56% in experiment [1]; -9.99% in experiment [2]; -0.46% in experiment [3]; 0.78% in experiment [4]; 1.78% in experiment [5]; 1.75% in experiment [6]. Also, the inhibition in experiment [7] came to 2.97%; in [8], 2.63%; in [9], 15.8%; in [10], 3.86%.
For the compound `NS(=O)(=O)c1ccc(Nc2cc(-c3ccc(O)c(F)c3)n[nH]2)cc1`, the inhibition in experiment [1] was -3.49%; in experiment [2] it was 2.54%; in [3] it was -2.22%; in experiment [4], -1.97%; in [5], -1.79%; in experiment [6], -0.95%. For the same compound, the inhibition was -0.99% in experiment [7], 0.41% in experiment [8], 8.64% in [9] and 0.26% in experiment [10].
As to `CCN(CC)Cc1ccc(Nc2nccc(-c3cnn4ncccc34)n2)cc1`, the inhibition in experiment [1] was 1.28%; in experiment [2], -4.15%; in experiment [3] it was 1.64%; in [4], 0.69%; in [5] it was 2.01%; in experiment [6] it was 2.61%. Also, the inhibition in experiment [7] was 3.32%; in [8], 4.03%; in experiment [9], 20.9%; in [10] it was 4.34%.
Take `FC(F)(F)c1cccc(Nc2nccc(-c3cnn4nc(-c5ccccc5)ccc34)n2)c1`: the inhibition was 1.95% in experiment [1]; -0.23% in experiment [2]; 2.76% in [3]; 1.22% in experiment [4]; -0.44% in experiment [5]; 3.72% in experiment [6]. Moreover, the inhibition in experiment [7] was determined as 2.87%; in experiment [8], 2.35%; in [9], 2.53%; in experiment [10] it was 3.77%.
Consider `Fc1ccc(-c2ncn(C3CCNCC3)c2-c2ccnc(Oc3ccc4c(c3)OCO4)n2)cc1`, for which the inhibition is -4.62% in [1]; 2.01% in experiment [2]; 2.26% in experiment [3]; 0% in experiment [4]; -0.67% in experiment [5]; 29.6% in [6]. Besides, the inhibition in experiment [7] stood at 31.2%; in [8], 2.98%; in experiment [9] it was 5.01%; in [10], 3.59%.
